Compound activity (PubChem BioAssay)
FBPA Giardia inh – qHTS Assay for Inhibitors of Fructose-1,6-bisphosphate Aldolase from Giardia Lamblia | 290,000 compounds, 0.71% hits | A8B2U2 | purified Giardia FBPA | Potency, µM (doses to about 59.6 µM), for the others: top-dose activity, negative = inhibition, hits mostly inhibitors; also: nearly all actives have a fitted effect of over 55% in size
Target sequence (A8B2U2 whole entry, looked up): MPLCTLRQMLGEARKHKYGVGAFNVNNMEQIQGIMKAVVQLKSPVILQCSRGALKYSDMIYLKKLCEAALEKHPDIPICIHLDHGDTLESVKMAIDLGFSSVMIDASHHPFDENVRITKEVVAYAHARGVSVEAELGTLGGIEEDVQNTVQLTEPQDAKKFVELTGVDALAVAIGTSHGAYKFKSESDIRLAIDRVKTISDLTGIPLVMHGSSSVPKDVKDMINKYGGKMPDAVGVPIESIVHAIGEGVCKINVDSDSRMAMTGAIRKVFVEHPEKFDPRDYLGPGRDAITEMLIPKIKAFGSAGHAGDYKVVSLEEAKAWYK
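40 nM FBPA preincubated 10 min at RT with compound (up to 57.5 uM final), then substrate plus GAPDH/TPI/NAD/arsenate coupling and diaphorase/resazurin added. Fluorescence read after 20 min at RT, 525/598 nm.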
RE007 growth inh – qHTS Assay for Inhibitors of the HIV-1 protein Vpr. S. pombe RE007 Vpr strain, BacTiter-Glo ATP luminescence, 24 h. Potency, µM (highest dose often 92.2 µM), without a hit: top-dose activity change, negative = less growth, most hits filed as inhibitors. 360,000 compounds, 0.21% hits; active = well fitted falling curve with a large enough effect; inconclusive = small, poorly fitted or top-dose-only effect; inactive = no such curve, though single readings can be large or run the other way; also: nearly all actives have a fitted effect of over 50% in size
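Fission yeast RE007 carrying one integrated HIV-1 vpr copy, seeded at OD 0.01 in PMG+AL medium with 23 nL pinned compound. Grown 24 h at 30 degrees; viability read by BacTiter-Glo luminescence after 5 min.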
Sm TGR inh – qHTS Assay for the Inhibitors of Schistosoma Mansoni Peroxiredoxins; purified TGR, DTNB reduction, TNB absorbance 405 nm; AID 485364, 2010; Schistosoma mansoni thioredoxin glutathione reductase (TGR), Q962Y6; Potency, µM (top dose mostly 114 µM), for inactives: top-dose activity change, negative = inhibition, hits mostly inhibitors; 360,000 compounds, 3% hits; also: nearly all actives have a fitted effect of over 60% in size
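First, TGR (20 nM dispensed) and NADPH were mixed with compound. Second, a 15 min room-temperature incubation followed. Third, further NADPH and then DTNB were added to start the reaction. Finally, TNB absorbance was monitored kinetically.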
Tb PYK inh – qHTS of Trypanosoma Brucei Inhibitors; pyruvate kinase (Trypanosoma brucei), Q57TT1; TbPYK enzyme, Kinase-Glo Plus ATP luminescence, 45 min; Potency, µM (top dose mostly 76.8 µM), for inactives: top-dose activity, negative = inhibition, actives largely listed as inhibitors; 410,000 compounds, 0.12% hits; AID 624173, 2012; also: nearly all actives have a fitted effect of over 50% in size
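Activity of T. brucei pyruvate kinase was followed by Kinase-Glo Plus luminescence after the enzyme reacted 45 min at room temperature with 130 uM ADP (final) and substrate. Test compounds were added before ADP at multiple concentrations.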
LmPK inh – qHTS Assay for Inhibitors of Leishmania Mexicana Pyruvate Kinase (LmPK). purified LmPK, Kinase-Glo ATP luminescence, 1 h. Potency, µM (titrated, usually from 57.5 µM), for inactives: top-dose activity change, negative = inhibition, most hits filed as inhibitors. 290,000 compounds, 0.37% hits. Q27686. AID 1721, 2009
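ATP generated from ADP (0.1 mM) and PEP (0.5 mM) by 0.1 nM LmPK over 1 h at room temperature (pH 7.2 imidazole buffer) was detected by coupled luciferase luminescence. Values were normalized to uninhibited and no-enzyme wells.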
The depositor's hits bear a star; ? = inconclusive; / = no result shown; [ ] = remark or other dose. The list is not random: actives were taken first. Their share in the collection is about 3.3%. Unless noted, calls follow the shape of the dose curve; as a rule, active = well fitted curve in the direction sought with a large enough effect; inconclusive = small, poorly fitted or top-dose-only effect, or another doubt; inactive = no such curve, though single readings can be large; an effect the other way counts as inactive or inconclusive. % is scaled to controls: 0 for no effect and ±100 for the full control effect; potency is read from the fitted curve at half-maximal effect.

SMILES | FBPA Giardia inh | RE007 growth inh | Sm TGR inh | Tb PYK inh | LmPK inh
O=S1(=O)c2ccccc2N=NN1Cc1ccc(Cl)c(Cl)c1 | -21% | / | 4µM* | / | 2%
COc1ccc(S(=O)(=O)c2cnc3ccccc3n2)cc1 | 14% | 8% | ? | -2% | -2%
Brc1ccc(-c2nc3ccccc3s2)s1 | -2% | ? | -24% | 3% | 28µM*
CCC(=O)[C@@H](C)[C@@H](O)[C@H](C)C[C@@H](C)C1OC(=O)C[C@@]2(O)CC=C(C)C(O2)C(C)=CCCC[C@H](O[C@H]2C[C@@H](OC(N)=O)[C@H](O)[C@@H](C)O2)C=C[C@H](C)C[C@H]1C (some centres not stated) | / | 7% | / | -28% | /
CC1CC(C)CC(C)C(O)C(C#N)=CC=CCC(C2CCCC2C(=O)O)OC(=O)CC(O)C(C)C1 (configuration not stated) | / | 6.3µM* | / | -2% | /
COCCN(C(=S)Nc1ccccc1OC)C1CCN(C(C)=O)CC1 | -2% | -8% | -5% | -13% | 0%
Cn1cnnc1SCc1ccc(-c2ccc(Br)cc2)o1 | -17% | -27% | 25µM* | 1% | -8%
COc1ccc([C@]23Cc4ccccc4C(O2)c2c(c4ccc(OC)cc4oc2=O)O3)cc1 | -5%[12.9 µM] | / | ? | / | -10%[11.5 µM]
CCOC(=O)c1ccc2c(c1)C1C=CCC1C(C(=O)O)N2 (configuration not stated) | ? | / | 7.9µM* | / | -2%
COc1ccc(C2(CNC(=O)/C=C/c3ccco3)CCCC2)cc1OC | -13% | 0% | 3.5µM* | ? | 3%
O=C(CCNc1cc(Cl)cc(Cl)c1)c1cccs1 | -6% | -24% | ? | 0% | 2%
COc1ccc(-n2nc3c(c2NC(=O)CCCCl)CSC3)cc1 | -11% | -2% | 0% | -1% | 6%
Oc1c(C(c2cccs2)N2CCN(c3ccccc3)CC2)ccc2cccnc12 (configuration not stated) | ? | / | 0.71µM* | / | 2%
Cc1csc(=O)n1CCC(=O)OCC(=O)NCc1ccc(Cl)cc1Cl | / | 10% | -1% | -1% | /
Cc1ccc2c(c1)N(Cc1cccc(F)c1)C(=O)C(C)O2 (configuration not stated) | -15% | -11% | 4% | 3% | 3%
C=C[C@@H](c1ccccc1)[C@](C)(O)C(=O)O | / | 0% | / | / | /
CCOc1ccc(C2/C(=C(/O)c3ccc4c(c3)CC(C)O4)C(=O)C(=O)N2CCCn2ccnc2)cc1OCC (configuration not stated) | / | -16% | 89µM* | 2% | -6%
O=C(Nc1nc2ccccc2[nH]1)c1ccc(F)cc1 | -8% | -22% | 12% | -29% | 13µM*
O=C1C(=O)C(Cl)=C(Cl)C(Cl)=C1Cl | / | 14% | / | ? | /
COc1ccc(CN2CCN(c3ccccc3F)CC2)cc1O | -18% | 7% | 12% | 8% | 2%
Cc1ccsc1C(=O)N/N=C/c1ccc2c(c1)OCO2 | 1% | ? | 0% | ? | 11µM*
Cc1cc(=O)n(CC(=O)NCCC(C)C)c2c1c(C)nn2C | / | / | 6% | 5% | /
COc1ccc(NC(=O)C2(C)Cc3c(-c4ccc(C(N)=O)cc4)ccnc3O2)cc1OC (configuration not stated) | / | 10%[18.4 µM] | / | 0% | /
Cc1ccc(NC(=O)/C(C#N)=C/c2ccc(Sc3nc(C)cc(C)n3)o2)cc1 | -2% | 15% | -4% | -7% | 1%
COC(CN(C)C(=O)c1ccc(CS(=O)(=O)c2ccccc2C)o1)OC | 3% | 18% | 50µM* | -6% | -1%
SMILES | FBPA Giardia inh | RE007 growth inh | Sm TGR inh | Tb PYK inh | LmPK inh
COc1ccc(CCC(=O)NCc2ccco2)cc1 | 3% | 37% | 56µM* | -19% | 3%
Cc1cccc(-c2cc3c(nn2)-c2ccccc2C3=O)c1 | -27% | ? | -2% | -20% | 7.1µM*
CC1CCCN(C(=O)C2CCN(c3ncnc4c3nc3n4CCCCC3)CC2)C1 (configuration not stated) | / | -1% | -19% | -1% | 2%
Cc1ccccc1N1C(=O)C2ON(c3ccccc3)C(c3cccnc3)C2C1=O (configuration not stated) | 8% | -14% | ? | -2% | 2%
Cc1ccc(S(=O)(=O)NC(=S)c2ccccc2)cc1 | / | 1% | / | -6% | /
Cc1cccc(C)c1Nc1n[nH]c(=S)s1 | / | 0% | / | 13µM* | /
COc1ccc(C(=O)NCC23C=CC(O2)C2C(=O)N(Cc4ccccc4)C(=O)C23)cc1 (configuration not stated) | 2% | 25µM* | 3.5µM* | -2% | 0%
COC(=O)N1C(=O)[C@](c2ccsc2)(C(C)C)N1C(=O)OC | -2% | -3% | 32µM* | -8% | 0%
COc1cc(NC(=S)NCc2cccnc2)cc(OC)c1 | -13% | 0% | ? | -10% | 2%
Fc1ccc(-[n+]2nc(Nc3ccccc3)sc2-c2c3ccccc3cc3ccccc23)cc1 | 22µM* | -10% | -1% | 1% | 2%
COC(=O)[C@@H](NC(=O)NCc1ccccc1F)C(C)C | 3% | 1% | -1% | 0% | -9%
CCc1ccc(C2CC(=O)N3CN(c4ccccc4)CSC3=C2C#N)cc1 (configuration not stated) | ? | 0% | 35µM* | 4.5µM* | -11%
Cc1c(CC(=O)NCCCC(=O)O)c(=O)oc2cc3oc4c(c3cc12)CCCC4 | 4% | -11% | -12% | -4% | -1%
CC(C)CSc1oc(-c2ccco2)nc1S(=O)(=O)c1ccccc1 | -4% | 11% | 45µM* | -3% | 2%
Cc1ccc(S(=O)(=O)NCC(=O)N(CC(=O)NCc2ccco2)Cc2ccc(F)cc2)cc1 | 4% | 3% | 3% | 9% | 1%
COc1ccc(C(C)=O)cc1COC(=O)Cc1n[nH]c(=O)c2ccccc12 | 11% | 1% | 18µM* | -8% | 2%
CN(C)C(CNC(=O)C1CCN(S(=O)(=O)c2cc(Cl)ccc2Cl)CC1)Cc1ccccc1 (configuration not stated) | / | -2% | / | 1% | /
CC(C)(C)C1CCc2c(sc3nc(SCC(=O)O)nc(N)c23)C1 (configuration not stated) | 7% | -1% | 0% | ? | 25µM*
